Data as given in PubChem BioAssay (NCATS).
Inconclusive results are not listed. Calls of active or inactive are those of the source. The call rests on the fitted dose curve.

How the values were obtained:
[1] = Primary qHTS for inhibitors of SARS-S pseudo-typed particle cell entry (AID 1479145); conditions: outcome: dose series up to 57.1 µM unless noted; further: nearly all actives have a fitted effect of over 45% in size
[2] = Primary qHTS for Huh7 cytotoxicity: counterscreen for inhibitors of MERS-S pseudotyped particle cell entry (AID 1479147); conditions: outcome: dose series up to 57.1 µM unless noted
[3] = Primary qHTS for inhibitors of MERS-S pseudo-typed particle cell entry (AID 1479149); conditions: outcome: dose series up to 57.1 µM unless noted; further: nearly all actives have a fitted effect of over 60% in size
[4] = Primary qHTS for Vero E6 cytotoxicity: counterscreen for inhibitors of SARS-S pseudo-typed particle cell entry (AID 1479150); conditions: outcome: dose series up to 57.1 µM unless noted
[5] = Cytotoxicity counterscreen for inhibitors of SARS-CoV-2 cell entry (AID 1645845); conditions: outcome: dose series up to 57.1 µM unless noted; further: nearly all actives have a fitted effect of over 50% in size
How it was run: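 HEK293-ACE2 cells (Expi293F stably expressing human ACE2) seeded overnight, then compound for 1 h plus 48 h at 37C. Viability as ATP content by luminescence; normalized to wells with cells and media-only wells.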

[6] = Primary qHTS to identify inhibitors of SARS-CoV-2 cell entry (AID 1645846); conditions: SARS-CoV-2 pseudovirus cell entry assay, luminescence; activity change, negative = inhibition: at 57.1 µM (top of the series) unless noted; further: nearly all actives have a fitted effect of over 45% in size
How it was run: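 Entry measured by luciferase signal 48 h after adding SARS-CoV-2-S pseudotyped MLV particles to HEK293-ACE2 cells preincubated 1 h with compounds. Normalisation: bald particles and spike particles.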

N#C[C@@H]1CCCN1C(=O)CNC12CC3CC(CC(O)(C3)C1)C2
inactive: Potency [1] | Potency [2] | Potency [3] | Potency [4] | Potency [5] | Potency [6]

C[C@]12CCC3c4ccc(OS(=O)(=O)O)cc4CCC3C1CCC2=O (stereo partly drawn)
-13.1%: activity change, negative = inhibition [6]
inactive: Potency [1] | Potency [2] | Potency [3] | Potency [4] | Potency [5]

CC(=O)CCC1C(=O)N(c2ccccc2)N(c2ccccc2)C1=O
-21%: activity change, negative = inhibition [6]
inactive: Potency [1] | Potency [2] | Potency [3] | Potency [4] | Potency [5]

Cn1nnc(-c2ccc(-c3ccc(N4C[C@@H](CO)OC4=O)cc3F)cn2)n1
inactive: Potency [1] | Potency [2] | Potency [3] | Potency [4] | Potency [5] | Potency [6]

CC(=O)OC1CCC2(C)C(=CCC3C2CCC2(C)C(c4cccnc4)=CCC32)C1 (stereo not drawn)
-20%: activity change, negative = inhibition [6]
inactive: Potency [1] | Potency [2] | Potency [3] | Potency [4] | Potency [5]

C=CC1=C(C(=O)O)N2C(=O)[C@@H](NC(=O)/C(=N\OCC(=O)O)c3csc(N)n3)[C@H]2SC1
inactive: Potency [1] | Potency [2] | Potency [3] | Potency [4] | Potency [5]
-7.67%: activity change, negative = inhibition [6]

Cc1cc(Nc2ncc(Cl)c(Nc3ccccc3S(=O)(=O)C(C)C)n2)c(OC(C)C)cc1C1CCNCC1
-32%: activity change, negative = inhibition [6]
inactive: Potency [1] | Potency [2] | Potency [3] | Potency [4] | Potency [5]

CCCCCCCCCCCCCCCCCC(=O)OCC(C)O (stereo not drawn)
-21% [at 114 µM]: activity change, negative = inhibition [6]
inactive: Potency [1] | Potency [2] | Potency [3] | Potency [4] | Potency [5]

CC(C)(CO)[C@@H](O)C(=O)NCCC(=O)NCCSSCCNC(=O)CCNC(=O)[C@H](O)C(C)(C)CO
inactive: Potency [1] | Potency [2] | Potency [3] | Potency [4] | Potency [5]
-13.3%: activity change, negative = inhibition [6]

C[N+](C)(CCCCCC[N+](C)(C)C1c2ccccc2-c2ccccc21)C1c2ccccc2-c2ccccc21
-0.342%: activity change, negative = inhibition [6]
inactive: Potency [1] | Potency [2] | Potency [3] | Potency [4] | Potency [5]

O=C(OC1C(OC(=O)c2cccnc2)C(OC(=O)c2cccnc2)C(OC(=O)c2cccnc2)C(OC(=O)c2cccnc2)C1OC(=O)c1cccnc1)c1cccnc1 (stereo not drawn)
-19.4% [at 19 µM]: activity change, negative = inhibition [6]
inactive: Potency [1] | Potency [2] | Potency [3] | Potency [4] | Potency [5]

C[C@@H]1C[C@H]2[C@@H]3CCC4=CC(=O)C=C[C@]4(C)[C@@]3(F)[C@@H](O)C[C@]2(C)[C@@]1(O)C(=O)COP(=O)(O)O
inactive: outcome [1] inactive [at 11.4 µM] | outcome [2] inactive [at 11.4 µM] | outcome [3] inactive [at 11.4 µM] | outcome [4] inactive [at 11.4 µM] | outcome [5] inactive [at 11.3 µM] | outcome [6] inactive [at 11.3 µM]

C=C1/C(=C/C=C2\CCC[C@]3(C)[C@@H]([C@H](C)CCCC(C)(C)O)CC[C@@H]23)C[C@@H](O)[C@@H](OCCCO)[C@@H]1O
-12.1%: activity change, negative = inhibition [6]
inactive: Potency [1] | Potency [2] | Potency [3] | Potency [4] | Potency [5]

CNC(=O)OCc1cccc(COC(=O)NC)n1
inactive: Potency [1] | Potency [2] | Potency [3] | Potency [4] | Potency [5] | Potency [6]

CC(C)(C)NCC(O)COc1ccccc1C#N (stereo not drawn)
-9.12%: activity change, negative = inhibition [6]
inactive: Potency [1] | Potency [2] | Potency [3] | Potency [4] | Potency [5]

CCC(C(=O)NC(N)=O)c1ccccc1 (stereo not drawn)
-16.3%: activity change, negative = inhibition [6]
inactive: Potency [1] | Potency [2] | Potency [3] | Potency [4] | Potency [5]

O=S(=O)(O)CC(S)CS (stereo not drawn)
inactive: Potency [1] | Potency [2] | Potency [3] | Potency [4] | Potency [5] | Potency [6]

OC[C@H]1OC(O)C[C@@H](O)[C@@H]1O (stereo partly drawn)
inactive: Potency [1] | Potency [2] | Potency [3] | Potency [4] | Potency [5]
-11.1%: activity change, negative = inhibition [6]
